From PubChem BioAssay (EPA / NIEHS)
Activity calls are given as the source filed them. How the source made its calls: active means hit-call score of the fitted dose curve at least 0.9, where 1 is the maximum; inactive means score below 0.9.

What was measured:
[1] = ATG_GLI_CIS: Attagene CIS-FACTORIAL HepG2 Assay for human Zinc Finger Protein GLI1 (AID 2282945); conditions: HepG2, Attagene cis-factorial reporter mRNA, GLI element; actives raise or lower the signal
How it was run: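 Transiently transfected HepG2 cells report endogenous transcription factor activity via cis-element-driven reporter units. After 24 h compound exposure, reporter mRNA was measured by RT-PCR with capillary electrophoresis; bidirectional fitting against DMSO baseline.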

[2] = ATG_GRE_CIS: Attagene CIS-FACTORIAL HepG2 Assay for human Glucocorticoid Response Elements (GRE) (AID 2282947); conditions: HepG2 GRE cis-reporter, Attagene multiplex mRNA; actives raise or lower the signal
How it was run: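 Transiently transfected HepG2 cells carrying GRE cis-reporter units (endogenous TF activity) dosed 24 h; reporter mRNA quantified by RT-PCR, 6-FAM labelling, HpaI digestion and capillary electrophoresis. Bidirectional fit versus DMSO baseline.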

[3] = ATG_ISRE_CIS: Attagene CIS-FACTORIAL HepG2 Assay for human Interferon Regulatory Factor 1 (IRF1) binding to an Interferon-Stimulated Response Element (ISRE) (AID 2282948); conditions: HepG2 ISRE cis-reporter (Attagene), mRNA transcription readout; actives raise or lower the signal
How it was run: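 Quantitation relies on labelled RT-PCR fragments separated by capillary electrophoresis. Human HepG2 cells bearing cis-promoter reporter constructs were treated 24 h; DMSO served as baseline for bidirectional fitting.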

[4] = ATG_M_32_CIS: Attagene CIS-FACTORIAL HepG2 Assay for M32 Transcription Factor (Internal Marker) (AID 2282949); conditions: HepG2 Attagene cis-factorial M32 reporter, mRNA; actives raise or lower the signal;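 further: background control marker of the multiplexed CIS panel rather than a real target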
How it was run: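 Fluorescent capillary electrophoresis peaks of HpaI-digested, FAM-labelled RT-PCR reporter products give the signal. Source: transiently transfected human liver HepG2 cells, 24 h after chemical dosing; bidirectional fitting against DMSO.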

[5] = ATG_M_06_CIS: Attagene CIS-FACTORIAL HepG2 Assay for M06 Transcription Factor (Internal Marker) (AID 2282950); conditions: HepG2 Attagene CIS-FACTORIAL M06 internal marker reporter; actives raise or lower the signal
How it was run: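 Cells (HepG2, transiently carrying cis-driven reporter units) receive chemical for 24 h before RNA isolation. Reporter cDNA is PCR-amplified, FAM-labelled by primer extension, HpaI-digested and sized on a capillary analyser.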

[6] = biological target: Hypoxia-inducible factor 1-alpha (Homo sapiens) (UniProt Q16665); experiment: ATG_HIF1a_CIS: Attagene CIS-FACTORIAL HepG2 Assay for human Hypoxia Inducible Factor 1 (HIF1A) (AID 2282951); conditions: HepG2 Attagene cis-factorial HIF1a reporter transcription; actives raise or lower the signal
Chain of Hypoxia-inducible factor 1-alpha (Homo sapiens) (Q16665 whole entry, looked up): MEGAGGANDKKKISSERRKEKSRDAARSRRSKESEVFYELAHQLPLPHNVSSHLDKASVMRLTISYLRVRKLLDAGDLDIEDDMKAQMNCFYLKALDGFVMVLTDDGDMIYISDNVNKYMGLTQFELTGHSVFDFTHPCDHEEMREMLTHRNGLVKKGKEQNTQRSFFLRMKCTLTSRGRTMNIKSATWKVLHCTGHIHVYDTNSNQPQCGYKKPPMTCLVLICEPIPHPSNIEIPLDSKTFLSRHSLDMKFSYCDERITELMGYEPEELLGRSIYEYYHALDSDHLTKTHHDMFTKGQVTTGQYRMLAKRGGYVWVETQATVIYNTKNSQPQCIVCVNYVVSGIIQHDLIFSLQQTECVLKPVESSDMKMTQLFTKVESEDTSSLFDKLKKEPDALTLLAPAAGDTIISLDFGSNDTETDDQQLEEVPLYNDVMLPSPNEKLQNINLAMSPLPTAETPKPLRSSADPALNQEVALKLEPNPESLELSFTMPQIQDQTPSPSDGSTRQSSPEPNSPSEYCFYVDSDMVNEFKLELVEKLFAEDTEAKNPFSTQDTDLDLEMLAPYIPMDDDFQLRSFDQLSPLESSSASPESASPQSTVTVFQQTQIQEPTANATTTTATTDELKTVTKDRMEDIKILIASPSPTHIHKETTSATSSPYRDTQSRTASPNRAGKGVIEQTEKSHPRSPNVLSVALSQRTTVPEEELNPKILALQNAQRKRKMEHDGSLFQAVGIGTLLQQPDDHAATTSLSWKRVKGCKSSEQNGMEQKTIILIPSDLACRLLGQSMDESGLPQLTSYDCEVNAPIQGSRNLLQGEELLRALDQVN
How it was run: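 Dosed 24 h, transfected HepG2 cells yielded total RNA whose reporter transcripts were RT-PCR-amplified and sized by capillary electrophoresis using fluorescent labelling; DMSO defined baseline, with gain and loss of signal both fitted.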

[7] = biological target: Hepatocyte nuclear factor 6 (Homo sapiens) (UniProt Q9UBC0); experiment: ATG_HNF6_CIS: Attagene CIS-FACTORIAL HepG2 Assay for human Hepatocyte Nuclear Factor 6 (HNF6) (AID 2282952); conditions: HepG2 Attagene cis-factorial HNF6 reporter transcription; actives raise or lower the signal
Chain of Hepatocyte nuclear factor 6 (Homo sapiens) (Q9UBC0 whole entry, looked up): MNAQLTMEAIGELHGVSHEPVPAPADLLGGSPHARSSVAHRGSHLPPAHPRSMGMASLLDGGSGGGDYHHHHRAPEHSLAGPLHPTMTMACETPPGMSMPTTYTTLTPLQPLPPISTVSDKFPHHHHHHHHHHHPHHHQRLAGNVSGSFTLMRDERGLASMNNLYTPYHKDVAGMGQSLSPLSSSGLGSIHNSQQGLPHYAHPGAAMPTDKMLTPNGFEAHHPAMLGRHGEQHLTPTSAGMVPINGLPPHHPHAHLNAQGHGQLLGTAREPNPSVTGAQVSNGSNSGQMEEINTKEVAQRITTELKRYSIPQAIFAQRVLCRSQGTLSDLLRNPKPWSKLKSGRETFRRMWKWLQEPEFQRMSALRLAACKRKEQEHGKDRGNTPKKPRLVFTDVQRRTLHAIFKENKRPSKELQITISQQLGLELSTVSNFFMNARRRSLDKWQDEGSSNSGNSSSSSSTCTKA
How it was run: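 HepG2, transient MRTU transfection (cis promoters); 24 h chemical exposure; total RNA → oligo(dT) RT → PCR → 6-FAM labelling → HpaI cut → CE; bidirectional fit vs DMSO.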

[8] = biological target: Heat shock factor protein 1 (Homo sapiens) (UniProt Q00613); experiment: ATG_HSE_CIS: Attagene CIS-FACTORIAL HepG2 Assay for human Heat Shock Transcription Factor 1 (HSE) (AID 2282953); conditions: HepG2 HSE cis-reporter, Attagene RNA transcription; actives raise or lower the signal
Chain of Heat shock factor protein 1 (Homo sapiens) (Q00613 whole entry, looked up): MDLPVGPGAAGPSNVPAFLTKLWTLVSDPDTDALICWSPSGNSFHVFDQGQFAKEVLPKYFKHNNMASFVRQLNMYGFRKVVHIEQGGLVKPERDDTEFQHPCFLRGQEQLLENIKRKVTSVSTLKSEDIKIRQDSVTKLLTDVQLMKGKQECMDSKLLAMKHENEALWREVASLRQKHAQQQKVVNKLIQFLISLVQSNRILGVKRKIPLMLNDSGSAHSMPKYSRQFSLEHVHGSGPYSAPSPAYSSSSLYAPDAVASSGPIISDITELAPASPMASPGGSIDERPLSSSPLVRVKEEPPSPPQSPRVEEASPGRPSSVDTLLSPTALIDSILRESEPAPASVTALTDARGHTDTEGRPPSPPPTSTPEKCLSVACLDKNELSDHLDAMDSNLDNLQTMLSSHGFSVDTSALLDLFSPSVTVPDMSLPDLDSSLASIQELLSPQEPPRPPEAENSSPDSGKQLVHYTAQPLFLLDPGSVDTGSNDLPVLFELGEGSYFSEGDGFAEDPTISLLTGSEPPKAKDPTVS
How it was run: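 Liver-derived HepG2 cells carry transiently introduced multiple reporter units governed by cis promoters. Reporter RNA measured 24 h post-dose through reverse transcription, PCR amplification, fluorescent labelling and capillary electrophoresis, normalised to DMSO.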

[9] = ATG_MRE_CIS: Attagene CIS-FACTORIAL HepG2 Assay for human Metal Responsive Element (MRE) (AID 2282954); conditions: HepG2 MRE cis-reporter transcription, Attagene multiplex; actives raise or lower the signal
How it was run: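 HepG2 cells transiently transfected with cis-element-driven reporter units; mRNA measured 24 h after dosing. Reporter transcripts quantified by RT-PCR, FAM labelling, HpaI digestion and capillary electrophoresis; bidirectional fit versus DMSO.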

[10] = ATG_PBREM_CIS: Attagene CIS-FACTORIAL HepG2 Assay for human Phenobarbital-responsive Enhancer Module (PBREM) (AID 2282955); conditions: HepG2 PBREM cis-reporter, Attagene multiplexed transcription; actives raise or lower the signal
How it was run: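 Transfected liver-derived HepG2 cells exposed 24 h; PBREM reporter transcript quantified via RT-PCR and capillary electrophoresis, with activity in either direction referenced to DMSO.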

[11] = biological target: Paired box protein Pax-6 (Homo sapiens) (UniProt P26367); experiment: ATG_Pax6_CIS: Attagene CIS-FACTORIAL HepG2 Assay for human Paired Box 6 (PAX6) (AID 2282956); conditions: HepG2 CIS-FACTORIAL PAX6 reporter transcription, RNA readout; actives raise or lower the signal
Chain of Paired box protein Pax-6 (Homo sapiens) (P26367 whole entry, looked up): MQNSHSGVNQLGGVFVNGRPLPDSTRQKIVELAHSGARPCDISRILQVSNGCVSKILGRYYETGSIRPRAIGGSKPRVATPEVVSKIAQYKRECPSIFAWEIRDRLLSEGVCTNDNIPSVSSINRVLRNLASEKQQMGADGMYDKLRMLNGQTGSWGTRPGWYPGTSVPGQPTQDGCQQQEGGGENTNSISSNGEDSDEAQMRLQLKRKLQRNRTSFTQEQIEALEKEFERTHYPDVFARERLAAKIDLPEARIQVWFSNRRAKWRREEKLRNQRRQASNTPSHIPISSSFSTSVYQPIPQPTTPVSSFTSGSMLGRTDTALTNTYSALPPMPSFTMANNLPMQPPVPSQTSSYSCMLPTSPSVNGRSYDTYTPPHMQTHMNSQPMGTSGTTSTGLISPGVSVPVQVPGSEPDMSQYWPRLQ
How it was run: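 After twenty-four hours of chemical exposure, transfected HepG2 cells are harvested for RNA. Cis-promoter reporter transcripts are amplified, fluorescently labelled and sized by capillary electrophoresis, with gain and loss of signal scored against DMSO.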

[12] = ATG_PXRE_CIS: Attagene CIS-FACTORIAL HepG2 Assay for human Pregnane X Receptor Element (PXRE) (AID 2282957); conditions: HepG2 Attagene CIS-FACTORIAL PXRE reporter, mRNA; actives raise or lower the signal
How it was run: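 Transfect HepG2 with MRTUs (cis promoter elements); dose chemical, incubate 24 h; isolate RNA, RT with oligo(dT), PCR, 6-FAM label, HpaI cut, CE. Gain/loss fit vs DMSO.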

[13] = ATG_PPRE_CIS: Attagene CIS-FACTORIAL HepG2 Assay for human Peroxisome Proliferator-activated Response Element (PPRE) (AID 2282958); conditions: HepG2 PPRE cis-element reporter, Attagene transcription factor profiling; actives raise or lower the signal
How it was run: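 Measured endpoint: PPRE-controlled reporter mRNA, detected by RT-PCR and capillary electrophoresis fluorescence, from transiently transfected HepG2 cells 24 h after dosing. Curves fitted in both directions using DMSO baseline.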

[14] = ATG_RORE_CIS: Attagene CIS-FACTORIAL HepG2 Assay for human RAR-related Orphan Receptor Element (RORE) (AID 2282959); conditions: HepG2 Attagene cis-factorial RORE reporter, mRNA; actives raise or lower the signal
How it was run: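 Transiently transfected HepG2 reporter cells were treated 24 h. Reporter transcripts were detected by RT-PCR and capillary electrophoresis, with bidirectional fitting against DMSO.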

[15] = ATG_Sox_CIS: Attagene CIS-FACTORIAL HepG2 Assay for human SRY-box transcription factor (SOX) (AID 2282960); conditions: HepG2 Attagene cis-factorial SOX reporter, mRNA; actives raise or lower the signal
How it was run: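 Gain- or loss-of-signal endpoint, fitted bidirectionally with DMSO as negative control. Based on reporter mRNA from transfected HepG2 cells harvested 24 h post-treatment and quantified via RT-PCR and capillary electrophoresis.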

[16] = biological target: Transcription factor Sp1 (Homo sapiens) (UniProt P08047); experiment: ATG_Sp1_CIS: Attagene CIS-FACTORIAL HepG2 Assay for human Specificity Protein 1 (Sp1) (AID 2282961); conditions: HepG2 Sp1 cis-reporter transcription, actives raise or lower the signal
Chain of Transcription factor Sp1 (Homo sapiens) (P08047 whole entry, looked up, the tested form may be a part): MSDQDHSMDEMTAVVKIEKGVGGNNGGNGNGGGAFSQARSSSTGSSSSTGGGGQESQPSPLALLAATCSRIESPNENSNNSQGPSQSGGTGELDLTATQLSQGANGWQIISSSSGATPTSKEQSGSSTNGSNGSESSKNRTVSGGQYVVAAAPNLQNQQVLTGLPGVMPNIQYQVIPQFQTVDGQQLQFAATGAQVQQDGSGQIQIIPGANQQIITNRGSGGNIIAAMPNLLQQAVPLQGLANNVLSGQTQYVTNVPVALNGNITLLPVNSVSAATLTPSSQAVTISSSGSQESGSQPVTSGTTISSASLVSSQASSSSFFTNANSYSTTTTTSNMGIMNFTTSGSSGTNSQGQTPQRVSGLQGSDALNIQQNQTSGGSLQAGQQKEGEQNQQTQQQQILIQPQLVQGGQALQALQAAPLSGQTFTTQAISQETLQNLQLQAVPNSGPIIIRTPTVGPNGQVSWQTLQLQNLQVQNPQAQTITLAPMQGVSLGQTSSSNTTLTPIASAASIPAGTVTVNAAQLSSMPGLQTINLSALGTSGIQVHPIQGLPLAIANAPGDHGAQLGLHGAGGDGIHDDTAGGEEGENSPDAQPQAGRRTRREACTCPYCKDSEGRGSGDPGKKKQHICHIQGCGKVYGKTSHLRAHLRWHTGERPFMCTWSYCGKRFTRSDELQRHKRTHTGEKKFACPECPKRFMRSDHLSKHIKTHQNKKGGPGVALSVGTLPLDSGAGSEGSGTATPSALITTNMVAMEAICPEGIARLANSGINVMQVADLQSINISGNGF
How it was run: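 Endpoint reflects endogenous Sp1 transcriptional activity, not an exogenous fusion protein: HepG2 cells with transfected cis-regulated reporters, 24 h dosing, RT-PCR/capillary electrophoresis mRNA read-out, DMSO-normalised bidirectional fit.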

[17] = ATG_SREBP_CIS: Attagene CIS-FACTORIAL HepG2 Assay for human Sterol Regulatory Element Binding (SREBP) (AID 2282962); conditions: HepG2 Attagene cis-factorial SREBP reporter, mRNA; actives raise or lower the signal
How it was run: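 Twenty-four hours after chemical dosing of transfected HepG2 cultures, reporter RNA was converted to cDNA, amplified, end-labelled with 6-FAM and resolved by capillary electrophoresis. Responses were fitted relative to DMSO.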

[18] = biological target: Signal transducer and activator of transcription 3 (Homo sapiens) (UniProt P40763); experiment: ATG_STAT3_CIS: Attagene CIS-FACTORIAL HepG2 Assay for human Signal Transducer and Activator of Transcription 3 (STAT3) (AID 2282963); conditions: HepG2, Attagene cis-factorial STAT3 reporter transcription; actives raise or lower the signal
Chain of Signal transducer and activator of transcription 3 (Homo sapiens) (P40763 whole entry, looked up): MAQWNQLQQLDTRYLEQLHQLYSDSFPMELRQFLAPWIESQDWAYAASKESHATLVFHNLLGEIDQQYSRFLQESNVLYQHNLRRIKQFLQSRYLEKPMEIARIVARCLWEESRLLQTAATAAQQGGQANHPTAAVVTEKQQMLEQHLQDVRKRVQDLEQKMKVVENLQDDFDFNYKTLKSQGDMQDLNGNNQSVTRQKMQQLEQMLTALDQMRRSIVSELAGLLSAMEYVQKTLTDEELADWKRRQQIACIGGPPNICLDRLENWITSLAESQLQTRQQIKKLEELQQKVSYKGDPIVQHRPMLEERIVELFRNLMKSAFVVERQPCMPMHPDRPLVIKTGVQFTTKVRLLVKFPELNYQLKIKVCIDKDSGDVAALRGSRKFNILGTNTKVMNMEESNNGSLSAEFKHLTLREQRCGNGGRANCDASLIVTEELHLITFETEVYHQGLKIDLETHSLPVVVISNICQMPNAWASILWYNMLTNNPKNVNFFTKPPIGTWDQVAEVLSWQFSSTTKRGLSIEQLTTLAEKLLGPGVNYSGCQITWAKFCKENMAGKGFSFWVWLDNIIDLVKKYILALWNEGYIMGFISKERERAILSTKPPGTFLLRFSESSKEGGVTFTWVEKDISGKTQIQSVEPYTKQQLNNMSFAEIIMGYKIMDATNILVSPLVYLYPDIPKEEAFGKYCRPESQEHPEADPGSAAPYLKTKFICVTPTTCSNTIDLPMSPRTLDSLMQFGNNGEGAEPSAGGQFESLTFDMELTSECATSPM
How it was run: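 HepG2 cells transiently transfected with multiple cis-element-driven reporter units report endogenous transcription factor activity. After 24 h compound exposure, reporter mRNA is measured by RT-PCR, 6-FAM labelling, HpaI digestion and capillary electrophoresis. Fitted bidirectionally versus DMSO.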

[19] = ATG_TA_CIS: Attagene CIS-FACTORIAL HepG2 Assay for human TA Basal Promoter (AID 2282964); conditions: HepG2 Attagene CIS-factorial TA basal promoter reporter; actives raise or lower the signal
How it was run: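 Background internal-marker endpoint from a 52-component HepG2 cis-reporter panel. Cells treated 24 h; reporter transcripts quantified via RT-PCR and CE fluorescence against DMSO baseline.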

[20] = biological target: Bile acid receptor (Homo sapiens) (UniProt Q96RI1); experiment: ATG_IR1_CIS: Attagene CIS-FACTORIAL HepG2 Assay for human Nuclear Receptor Subfamily 1 Group H Member 4 (NR1H4), IR1 submotif (AID 2282946); conditions: IR1 reporter transcription, actives raise or lower the signal
Chain of Bile acid receptor (Homo sapiens) (Q96RI1 whole entry, looked up): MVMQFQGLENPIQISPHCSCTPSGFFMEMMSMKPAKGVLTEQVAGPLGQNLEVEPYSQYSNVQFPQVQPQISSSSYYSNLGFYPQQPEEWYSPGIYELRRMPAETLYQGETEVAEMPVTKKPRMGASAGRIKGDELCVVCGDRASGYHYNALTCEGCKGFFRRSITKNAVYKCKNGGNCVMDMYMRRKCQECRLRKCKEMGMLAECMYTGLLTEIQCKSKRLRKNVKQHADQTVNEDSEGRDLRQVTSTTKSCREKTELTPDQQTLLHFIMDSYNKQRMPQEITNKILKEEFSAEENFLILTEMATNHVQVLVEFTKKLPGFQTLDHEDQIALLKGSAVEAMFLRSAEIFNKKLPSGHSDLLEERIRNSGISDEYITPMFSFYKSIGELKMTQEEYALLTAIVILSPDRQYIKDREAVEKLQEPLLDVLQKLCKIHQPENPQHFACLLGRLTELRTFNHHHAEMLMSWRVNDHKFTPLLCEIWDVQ
How it was run: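 HepG2 cells transiently transfected with multiple cis-promoter-driven reporter units to measure endogenous transcription factor activity; 24 h exposure. Reporter mRNA read by RT-PCR, FAM labelling, HpaI digestion and capillary electrophoresis. Bidirectional fit versus DMSO.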

Measured: AC50

COc1ccc(OC)cc1
not listed: [20]
inactive: all other assays above

CCCCCCCCCCOC(=O)c1ccccc1C(=O)OCCCCCCCC
active: [12] 3.87 µM
not listed: [17] | [18] | [20]
inactive: all other assays above

CC(=O)c1ccc2ccccc2c1
not listed: [20]
inactive: all other assays above

Cc1cccc(C)c1
active: [12] 34.4 µM
not listed: [14] | [20]
inactive: all other assays above

CCCCC(CC)COCCO (centres undefined)
not listed: [20]
inactive: all other assays above

O=C1OCc2ccccc21
not listed: [20]
inactive: all other assays above

O=C1CCCCCCCCCCCC(=O)OCCO1
not listed: [20]
inactive: all other assays above

CCOC(=O)C(=O)OCC
not listed: [20]
inactive: all other assays above

Brc1cc(Br)cc(Br)c1
active: [12] 100 µM
not listed: [14] | [20]
inactive: all other assays above

CCCCCCCCSCc1cc(C)c(O)c(CSCCCCCCCC)c1
active: [12] 19.8 µM
not listed: [13] | [20]
inactive: all other assays above

CCOC(=O)CC(C)C
not listed: [20]
inactive: all other assays above

CCCCCc1cccc(=O)o1
active: [12] 25.1 µM
not listed: [2] | [6] | [15]
inactive: all other assays above

CC(=O)c1ccc(C)cc1
not listed: [20]
inactive: all other assays above

c1ccc(OCCOc2ccccc2)cc1
active: [6] 26.4 µM | [13] 0.0167 µM
not listed: [20]
inactive: all other assays above
